Test results taken from PubChem BioAssay.
Records with an inconclusive call do not appear. The source made the active and inactive calls.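 Rule for the calls, unless noted: active = viability at or below 30% in both replicate assays; inconclusive = viability at or below 30% in just one of the two assays; inactive = the rest.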

Tests used:
[1] = reducers of endogenous Her2 protein level, primary screen, SKBR3 breast tumor cells, AlphaScreen, ATP viability (AID 461;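 active = Her2 level under about 52% in both replicate screens, with viability over 70% of control, limit read from the data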;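 for Her2 level: lower value means less Her2 protein in the cells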;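 for viability: percent of carrier control wells set as 100% viability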); settings: 18-24 h, measured here: SKBR3 viability, ATP luminescence, at 10 µM
[2] = biological target: Receptor tyrosine-protein kinase erbB-2 (Homo sapiens) (UniProt P04626); assay: as above; settings: 18-24 h, at 10 µM, stronger effect = lower value
Receptor tyrosine-protein kinase erbB-2 (Homo sapiens), sequence (P04626 whole entry, looked up): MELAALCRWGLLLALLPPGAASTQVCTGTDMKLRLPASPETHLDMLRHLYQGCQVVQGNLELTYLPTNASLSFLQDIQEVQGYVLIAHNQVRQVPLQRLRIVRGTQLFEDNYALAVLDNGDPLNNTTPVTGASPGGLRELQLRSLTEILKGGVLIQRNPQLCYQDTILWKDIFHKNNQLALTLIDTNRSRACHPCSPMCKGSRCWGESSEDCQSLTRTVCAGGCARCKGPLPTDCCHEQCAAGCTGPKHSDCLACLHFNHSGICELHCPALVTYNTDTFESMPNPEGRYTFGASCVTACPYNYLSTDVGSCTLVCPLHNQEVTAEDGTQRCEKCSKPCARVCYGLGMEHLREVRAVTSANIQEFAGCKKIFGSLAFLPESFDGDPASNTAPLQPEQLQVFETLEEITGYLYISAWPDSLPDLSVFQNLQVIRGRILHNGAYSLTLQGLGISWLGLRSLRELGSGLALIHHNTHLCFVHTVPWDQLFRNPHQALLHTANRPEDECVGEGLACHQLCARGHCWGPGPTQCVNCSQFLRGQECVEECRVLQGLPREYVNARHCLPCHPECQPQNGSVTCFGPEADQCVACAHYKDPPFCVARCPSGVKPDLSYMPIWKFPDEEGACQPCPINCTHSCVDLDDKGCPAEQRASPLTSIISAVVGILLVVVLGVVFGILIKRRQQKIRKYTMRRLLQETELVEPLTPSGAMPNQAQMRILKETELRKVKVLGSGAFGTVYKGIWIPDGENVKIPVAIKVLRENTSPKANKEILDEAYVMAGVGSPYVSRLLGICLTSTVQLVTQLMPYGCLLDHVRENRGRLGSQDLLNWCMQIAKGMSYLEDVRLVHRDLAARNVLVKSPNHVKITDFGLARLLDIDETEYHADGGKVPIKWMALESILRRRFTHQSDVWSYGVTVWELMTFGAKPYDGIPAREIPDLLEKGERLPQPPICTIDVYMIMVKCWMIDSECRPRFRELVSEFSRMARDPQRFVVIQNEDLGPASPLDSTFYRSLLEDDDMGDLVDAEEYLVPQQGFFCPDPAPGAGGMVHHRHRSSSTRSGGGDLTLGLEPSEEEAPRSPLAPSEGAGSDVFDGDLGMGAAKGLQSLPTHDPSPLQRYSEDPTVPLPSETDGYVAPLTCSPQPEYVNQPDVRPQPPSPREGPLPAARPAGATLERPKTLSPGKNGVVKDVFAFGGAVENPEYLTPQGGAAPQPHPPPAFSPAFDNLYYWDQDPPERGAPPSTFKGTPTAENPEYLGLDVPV

[3] = SK-BR-3 cell growth inhibitors, pilot screen, 24 h, human (AID 572;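 active = viability at or below 10% of carrier control in both of two separate runs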;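 note: compound exposure lasted between 18 and 24 h rather than exactly 24 h; 100% = carrier-treated control wells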); settings: SK-BR-3 viability, CellTiter-Glo luminescence, at 10 µM, stronger effect = lower value
[4] = HUVEC growth inhibition – cell-based, human, primary screen (AID 575); settings: HUVEC proliferation, CellTiter-Glo luminescence, 72 h; at 10 µM; stronger effect = lower value;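 note: 100% = median of untreated cell wells with 0.1% DMSO on each plate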
[5] = growth inhibitors of H69AR lung tumor, primary screen, human, duplicate replicates (AID 580;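 active = viability at or under a set limit in both replicates, limit being median viability minus 3 SD, cut at about 48% in these data, passing the limit was not always enough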;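 note: 100% = mean luminescence of untreated wells and 0% = no signal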); settings: H69AR lung tumor cells viability, ATP luminescence, 72 h; at 10 µM; stronger effect = lower value
[6] = reversal of MRP1-mediated doxorubicin resistance, pilot screen, H69AR cells, doxorubicin co-treatment (AID 601;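 active = viability loss from added drug above about 55%, and viability with drug at most 40%, in both replicates, limit read from the data, passing the limit was not always enough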); settings: CellTiter-Glo, 72 h, at 10 µM; for differential viability (reversal): stronger effect = higher value
[7] = 384-well plate pilot, post-Golgi transport modulator project, inhibition of yeast transport mutant growth (AID 636; in the data active = inhibition above about 31%); settings: absorbance 615 nm, about 18 h, stronger effect = higher value
[8] = growth suppression of yeast trafficking mutant, preliminary HTS, modulators of trafficking downstream of Golgi apparatus project, 1536-format plate, OD 615 nm (AID 637; in the data active = inhibition above about 30%); settings: yeast transport mutant growth, absorbance 615 nm, 18 h; stronger effect = higher value
[9] = OD615 S. cerevisiae growth inhibition, permissive medium, pilot counter-assay, permissive growth control for S. cerevisiae lifespan shortening project (AID 705;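 active = growth inhibition above 25% in both replicates, a cutoff set 3 SD above the mean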); settings: OD615, 24 h, at 10 µM, stronger effect = higher value
[10] = Restrictive medium S. cerevisiae growth inhibition, OD615, pilot screen of yeast lifespan reduction project, restrictive growth control (AID 706;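 active = growth inhibition above a set limit, 3 SD over mean compound inhibition, in both replicates, cut at about 43% in these data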;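 note: modified DeaD lifespan yeast strain shifted to restrictive glucose medium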); settings: OD615, 48 h, at 10 µM, stronger effect = higher value
[11] = viability gain of MRP-1-high H69AR cells under doxorubicin, pilot screen, MRP-1 activator project, CellTiter-Glo, duplicate (AID 807;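 active = viability increase at or above a cutoff of the median across tested compounds plus 3 SD, cut at about 8.5% in these data, passing the limit was not always enough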;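 note: compound pretreatment 18-22 h then 72 h combined with doxorubicin; 0% = doxorubicin alone and 100% = vehicle without doxorubicin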); settings: H69AR viability with doxorubicin, CellTiter-Glo luminescence; at 10 µM; stronger effect = higher value
[12] = growth suppression of beta-catenin knockout HCT116, pilot screen, human colon tumor cells (AID 823;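 active = cell viability at or below a set limit in both duplicate runs, the limit being the all-compound median minus 4 SD, cut at about 23% in these data, passing the limit was not always enough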;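 note: 0% = wells killed by 20 µM Hyamine and 100% = untreated DMSO cell wells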); settings: CellTiter-Glo, 60 h, at 10 µM, stronger effect = lower value
[13] = growth suppression of PTEN-deleted HCT116, pilot screen, cell-based, HCT116 clonal line, CellTiter-Glo (AID 824;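 active = viability at or below 27.92% in each of two runs, the all-compound median minus 4 SD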;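 note: 0% = 20 µM Hyamine control and 100% = vehicle cell control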); settings: 60 h, at 10 µM, stronger effect = lower value
[14] = inhibitors of the yeast RAM network, pilot screen, dse1pr::URA3 reporter, 5-FOA selection (AID 869;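 active = inhibition over a set limit, the all-compound mean plus 3 SD, in both replicate runs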;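 note: 0% = DMSO wells with no growth and 100% = 10 µM 1-NA-PP1 with full growth; RAM network block rescues cells from 5-FOA so hits raise OD615 growth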); settings: S. cerevisiae dse1pr::URA3 5-FOA growth, OD615, 2 d; at 10 µM; stronger effect = higher value; strain carries analog-sensitive mutant Cbk1 kinase
[15] = H69AR cells + 2 uM doxorubicin, measured here: viability with 2 uM doxorubicin, stronger effect = lower value
[16] = H69AR cells, compound alone cytotoxicity

CCN(c1ccc2c(c1)OCO2)S(=O)(=O)c1cc(Br)cc2c1N(C(=O)C1CC1)CC2
inactive: Her2 level [2] 92.5% | viability [3] 131% | viability [4] 89.6% | viability [5] 73.9% | differential viability (reversal) ([6]; H69AR cells + 2 uM doxorubicin) 11.9% | inhibition [7] -10% | inhibition [8] 3.17% | growth inhibition [9] -12.3% | growth inhibition [10] -14.7% | viability increase [11] -3.72% | viability [12] 72.4% | viability [13] 72% | inhibition [14] 3.91%
131%: viability [1]
73.9%: viability [6, 16]
62%: viability [6, 15]

CC[C@]1(O)C[C@@H]2CN(CCc3c([nH]c4ccccc34)[C@@](C(=O)OC)(c3cc4c(cc3OC)N(C)[C@H]3[C@@](O)(C(=O)OC)[C@H](OC(C)=O)[C@]5(CC)C=CCN6CC[C@]43[C@@H]65)C2)C1
55.7%: viability [6, 15]
17.5%: viability [6, 16]
active: viability [4] 10.5%
108%: viability [1]
inactive: Her2 level [2] 78.5% | viability [3] 108% | differential viability (reversal) ([6]; H69AR cells + 2 uM doxorubicin) -38.2%

CCc1nc(N)nc(N)c1-c1ccc(Cl)cc1
103%: viability [1]
inactive: Her2 level [2] 79% | viability [3] 103% | viability [4] 117% | differential viability (reversal) ([6]; H69AR cells + 2 uM doxorubicin) -59.9%
95.8%: viability [6, 15]
35.9%: viability [6, 16]

Cc1ccccc1Cn1c(=O)c2c(nc3n2CCCN3Cc2ccccc2)n(C)c1=O
89%: viability [1]
inactive: Her2 level [2] 89% | viability [3] 89% | viability [4] 65.5% | viability [5] 78.5% | inhibition [7] -3.2% | inhibition [8] -2.26%

CC1CC(C)CN(c2ncnc3c2cnn3-c2ccc(Cl)cc2)C1 (stereo unspecified)
76.9%: viability [6, 15]
80.6%: viability [6, 16]
inactive: Her2 level [2] 89.5% | viability [3] 91.5% | viability [4] 88.5% | viability [5] 80.6% | differential viability (reversal) ([6]; H69AR cells + 2 uM doxorubicin) 3.71% | inhibition [7] 0.53% | inhibition [8] -1.64% | growth inhibition [9] -5.74% | growth inhibition [10] -8.12% | viability increase [11] 5.58% | viability [12] 88.1% | viability [13] 95.3% | inhibition [14] 2.44%
91.5%: viability [1]

CCn1c(SCC(=O)Nc2ccc3c(c2)OCO3)nc2c(c1=O)SC(C)C2 (stereo unspecified)
92.5%: viability [1]
inactive: Her2 level [2] 102% | viability [3] 92.5% | viability [4] 81% | viability [5] 84.7% | differential viability (reversal) ([6]; H69AR cells + 2 uM doxorubicin) 1.51% | inhibition [7] -4.67% | inhibition [8] -2% | growth inhibition [9] -7.09% | growth inhibition [10] -23.1% | viability increase [11] -2.42% | viability [12] 99.9% | viability [13] 96.8% | inhibition [14] 1.63%
83.2%: viability [6, 15]
84.7%: viability [6, 16]

COc1ccc(N2C(=O)CC(N3CCCC4CCCCC43)C2=O)cc1 (stereo unspecified)
90.8%: viability [6, 16]
inactive: Her2 level [2] 125% | viability [3] 102% | viability [4] 109% | viability [5] 90.8% | differential viability (reversal) ([6]; H69AR cells + 2 uM doxorubicin) 9.28% | inhibition [7] -4.03% | inhibition [8] -6.83% | growth inhibition [9] -3.32% | growth inhibition [10] 3.25% | viability increase [11] -0.71% | viability [12] 98.3% | viability [13] 101% | inhibition [14] 0.71%
81.5%: viability [6, 15]
102%: viability [1]

C=CCn1c(SCC(=O)Nc2cccc(OC)c2)nnc1-c1cccnc1
inactive: Her2 level [2] 95% | viability [3] 92.5% | viability [4] 87.2% | viability [5] 95.4% | differential viability (reversal) ([6]; H69AR cells + 2 uM doxorubicin) 7.9% | inhibition [7] -6.4% | inhibition [8] 3.33% | growth inhibition [9] -11.3% | growth inhibition [10] -8.35% | viability increase [11] -2.95% | viability [12] 99.6% | viability [13] 96.8% | inhibition [14] 0.365%
87.5%: viability [6, 15]
95.4%: viability [6, 16]
92.5%: viability [1]

Cn1cccc1Cc1nnc(SCC(=O)N2CCOCC2)n1-c1ccc(F)cc1
inactive: Her2 level [2] 104% | viability [3] 88.5% | viability [4] 106% | viability [5] 99.7% | differential viability (reversal) ([6]; H69AR cells + 2 uM doxorubicin) 11.4% | inhibition [7] -6.93% | inhibition [8] 0.33% | growth inhibition [9] 5.02% | growth inhibition [10] 19.7% | viability increase [11] -1.33% | viability [12] 102% | viability [13] 94.3% | inhibition [14] -0.47%
99.7%: viability [6, 16]
88.5%: viability [1]
88.3%: viability [6, 15]

Cc1onc(-c2ccccc2Cl)c1C(=O)NCCn1c(C)cc2ccccc21
83.3%: viability [6, 16]
89.6%: viability [6, 15]
79%: viability [1]
inactive: Her2 level [2] 80.5% | viability [3] 79% | viability [4] 78.3% | viability [5] 83.3% | differential viability (reversal) ([6]; H69AR cells + 2 uM doxorubicin) -6.36% | inhibition [7] -3.2% | inhibition [8] 1.17% | growth inhibition [9] -8.05% | growth inhibition [10] 0.31% | viability increase [11] -2.02% | viability [12] 78.8% | viability [13] 85.7% | inhibition [14] 1.56%

Clc1ccc(C2Nc3ccccc3-n3cccc32)cc1 (stereo unspecified)
66.7%: viability [6, 16]
92%: viability [1]
inactive: Her2 level [2] 82% | viability [3] 92% | viability [4] 60.8% | viability [5] 66.7% | differential viability (reversal) ([6]; H69AR cells + 2 uM doxorubicin) -9.2% | inhibition [7] -3.87% | inhibition [8] 7% | growth inhibition [9] -26% | growth inhibition [10] -13.6% | viability increase [11] -4.67% | viability [12] 82.8% | viability [13] 81.3% | inhibition [14] 3.41%
75.9%: viability [6, 15]

O=c1[nH]c(=O)n([C@H]2C[C@H](O)[C@@H](CO)O2)cc1F
89%: viability [1]
57%: viability [6, 15]
inactive: Her2 level [2] 74% | viability [3] 89% | viability [4] 51.3% | differential viability (reversal) ([6]; H69AR cells + 2 uM doxorubicin) -40.6%
16.4%: viability [6, 16]
